# Compound activity (PubChem)
# A selection: hits, their analogues and other compounds. The true share with any hit is near 2.2%.
# mut p53 react – restores mutant p53 pathway signaling in SW480 cells. SW480 PUMA-promoter luciferase, p53 mutant reactivation. activation, % at 9.98 µM. 1.5% of 28,000 active. AID 624151; in the data active = activation above about 52%; inconclusive = no clear call, values can overlap the other calls
# ID4 binder – ID4 (human) binding. P47928. small molecule microarray, Flag-ID4 binding, fluorescence F/B. calls only. 1.2% of 31,000 active. AID 624137; call rule not given here;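 note: a binder raises fluorescence above local background on the spot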
# Target sequence (P47928 whole entry, looked up): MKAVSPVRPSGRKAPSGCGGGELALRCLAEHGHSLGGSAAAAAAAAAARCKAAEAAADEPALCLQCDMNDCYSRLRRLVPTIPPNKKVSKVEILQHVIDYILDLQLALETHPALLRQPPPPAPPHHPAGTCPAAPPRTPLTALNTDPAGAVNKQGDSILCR
# Starred values were filed as active, the others as inactive; i = inactive; ? = inconclusive; . = no result given; + = active, no number.
SMILES,mut p53 react,ID4 binder
COc1ccccc1NC(=O)COc1ccc(CO)cc1Cl,165*,i
C[C@H](CO)N1C[C@H](C)[C@@H](CN(C)C(=O)c2ccccc2)OCCCC[C@H](C)Oc2ccc(NS(C)(=O)=O)cc2C1=O,-2,+
CCN(C(=O)CSc1nc2sc(C)c(C)c2c(=O)n1-c1ccccc1)c1ccccc1,-26,i
Cc1nn(Cc2ccc(F)cc2)c(C)c1NC(=O)c1cc(-c2cccnc2)nc2c(Cl)cccc12,-59,i
CC1CC(=O)C2C(O)(C1)CC(O)C13OC21C(=O)c1cccc(O)c1C3O (stereo not given),0,i
COc1cccc(C=NC=Nc2cccc(OC)c2)c1,38,i
CCC(Sc1nc(C)cc(C)n1)C(=O)Nc1ccc(-c2nc3ccc(C)cc3s2)cc1 (stereo not given),85*,i
O=C(O)c1ccc(NS(=O)(=O)c2cccc(C(=O)Nc3ccccc3)c2)cc1,-5,i
COc1ccc([C@@]2(O)c3c(ccc(/C=C/C4(C)CCC(C)(C)CO4)c3O)NC(=O)[C@@H]2OC)cc1 (stereo not given in full),.,i
NC(=O)c1ccccc1NC(=O)COc1ccc2oc3c(c2c1)CCCC3,?,i
O=C(NCc1ccccn1)C(=O)Nc1ccccc1F,61*,i
Cc1ccc(NC(=O)CSC2CC(=O)N(c3ccc(F)cc3)C2=O)cc1Cl (stereo not given),-6,i
O=C(CCCN1C(=O)c2cccc3cccc(c23)C1=O)N1CCN(c2ncccn2)CC1,44,i
Cc1ccccc1NC(=O)C(=O)NCc1ccccn1,36,i
Cc1cc(N(CC(=O)Nc2ccc(Cl)c(Cl)c2)S(C)(=O)=O)ccc1Br,-14,i
C[C@@H]1CCCCO[C@H](CN(C)C(=O)c2ccccc2)[C@@H](C)CN([C@@H](C)CO)C(=O)c2cc(NS(C)(=O)=O)ccc2O1,-9,i
Cc1ccc(CSc2nc(C)c(Oc3cccc(C(F)(F)F)c3)c(=O)n2C)cc1,-4,i
C[C@@H]1CN([C@@H](C)CO)C(=O)Cc2cc(NC(=O)CCCN(C)C)ccc2O[C@@H]1CN(C)C,-1,i
O=C(COc1ccccc1)Nc1ccc2oc(-c3ccc(Cl)cc3Cl)nc2c1,0,i
C[C@@H]1CCCCO[C@H](CN(C)C(=O)CCCN(C)C)[C@@H](C)CN([C@H](C)CO)C(=O)c2cc(NS(=O)(=O)c3ccccc3)ccc2O1,5,i
NCCNc1ccc([N+](=O)[O-])c(NCCO)c1,-19,+
O=C(NCCc1c[nH]c2ccccc12)Nc1cccc2ccccc12,13,i
COc1ccccc1OCC(=O)Nc1cc(-c2nc3ccccc3[nH]2)ccc1C,15,+
O=C(NC(=S)Nc1ccc(Cl)c(C(=O)O)c1)c1cccc(COc2ccccc2)c1,2,+
Cc1ccc2nc(-c3cccc(NC(=O)COc4ccc([N+](=O)[O-])cc4)c3)oc2c1,72*,i
SMILES,mut p53 react,ID4 binder
O=C(c1cccs1)n1nc(-c2ccc(Cl)cc2)nc1NCc1ccco1,102*,i
Cc1cccc(OCC(=O)Nc2cccc(-c3nnc(-c4ccco4)o3)c2)c1C,?,i
O=C(CCS(=O)(=O)c1nc(-c2ccccc2)cc(C(F)(F)F)n1)Nc1ccc(Cl)cc1Cl,-27,i
Cn1c(SCC(=O)Nc2ccc(Br)cc2Cl)nnc1-c1cccc([N+](=O)[O-])c1,-3,i
Cc1cccc(OCC(=O)Nc2cccc(-c3nnc(-c4ccccc4)o3)c2)c1C,68*,i
O=C(COc1ccc2ccccc2c1Br)NCc1ccco1,85*,i
C[C@H](CO)N1C[C@H](C)[C@@H](CN(C)S(=O)(=O)c2cccs2)Oc2ccc(NC(=O)CCCN(C)C)cc2C1=O,6,+
Cc1ccc(C2CC(=O)NC(SCC(=O)OC(C)C)=C2C#N)cc1 (stereo not given),5,i
COc1cccc(C2CC(=O)NC(SCC(=O)Nc3ccccc3Cl)=C2C#N)c1OC (stereo not given),3,i
COc1ccc(-c2coc3c(OC)c(OC)cc(OC)c3c2=O)cc1,.,i
COc1ccc(-c2nc3ccccc3s2)cc1NC(=O)COc1ccc(C(C)C)cc1,48,i
COc1ccc(-c2nc3ccccc3s2)cc1NC(=O)COc1ccc(Br)cc1,79*,i
C[C@@H]1CCCCO[C@@H](CN(C)C(=O)CCCN(C)C)[C@@H](C)CN([C@H](C)CO)C(=O)c2cc(NS(=O)(=O)c3ccccc3)ccc2O1,3,+
CC(=O)O[C@H]1CC[C@H](C)[C@@]2(C)[C@H](OC(C)=O)c3c(C)coc3C(=O)[C@H]12,.,i
Cc1ccc(O)c(NC(=S)NC(=O)c2ccc(-c3ccccc3[N+](=O)[O-])o2)c1,-9,i
COc1ccc(C(C)=O)c(O)c1,3,i
CC(C(=O)O)c1ccc(C(=O)c2cccs2)cc1 (stereo not given),.,i
